Bioassay records (PubChem BioAssay)
In the library only some 12% were active in any assay of this set; here they are far more common.
Lassa entry inh = blocks Lassa virus binding to or entry into cells. Lassa virus pseudotype entry inhibition, cell reporter. Potency, µM (top dose mostly 37.9 µM), actives largely listed as inhibitors. actives 1.2% (n = 300,000); calls by dose curve; tested in HEK293 cells; also: nearly all actives have a fitted effect of over 50% in size
Shiga inhibitor = inhibitors of Shiga toxin in Vero cells | Vero cells, Shiga toxin protein synthesis inhibition reporter | inhibition, % at 38.7 µM | actives 9.2% (n = 290,000) | AID 2315; in the data active = inhibition mostly above about 28%, no sharp cut-off; inactive = mostly below about 43%
Cycloheximide cs = counter-screen hit for Shiga toxin inhibitors, cycloheximide; AID 2314; cell reporter, cycloheximide protein synthesis inhibition counterscreen; actives 12% (n = 300,000); max response, %; in the data active = max response mostly above about 13%, no sharp cut-off; inactive = mostly below about 14%; also: read at 38.3 µM for the half of the compounds with a filed dose
MARV entry inh = blocks Marburg virus binding to or entry into cells. Marburg virus pseudotyped entry inhibition, cell reporter. Potency, µM (series often up to 37.8 µM), hits mostly inhibitors. actives 1.8% (n = 300,000); calls by dose curve; tested in HEK293 cells
Of the large screens only hits and unclear results are named; the others gave an inactive call; ! = not confirmed by another sample.

O=C(CN1C(=O)NC2(CCOc3ccccc32)C1=O)NCC(F)(F)F (stereo not drawn)	none
Cc1ccc(C2CCN(C(=S)Nc3cccc(C)c3)C2)cc1 (stereo not drawn)	Shiga inhibitor 34, Cycloheximide cs 20 (no result: Lassa entry inh, MARV entry inh)
Cc1ccc2c(c1)cc1c(=O)[nH]ncn12	Shiga inhibitor 87.8
COc1ccc2[nH]cc(CCNS(=O)(=O)Cc3ccccc3)c2c1	Lassa entry inh inconclusive
c1ccc(C2=NNC(=NCc3ccc4c(c3)OCO4)SC2)cc1	Shiga inhibitor 80, Cycloheximide cs 18
COc1cc(C(=O)Oc2ccc3ccc(O)cc3c2)cc(OC)c1OC	Cycloheximide cs 21 (no result: Lassa entry inh, MARV entry inh)
Cc1ccc(C)c(Cn2nc(C)n3c(cc4cc(C)ccc43)c2=O)c1	Lassa entry inh inconclusive (no result: Shiga inhibitor, Cycloheximide cs)
O=C(Cn1cnc2c(oc3ccccc32)c1=O)c1ccccc1	Shiga inhibitor 53, Cycloheximide cs 54
N/C(=N\OC(=O)c1cc(Br)ccc1Cl)c1ccccn1	Lassa entry inh inconclusive, Shiga inhibitor 77.1, Cycloheximide cs 52.4, MARV entry inh inconclusive
CCCC1CC(=O)OC1(C)C(=O)CSc1n[nH]c(-c2ccccc2)n1 (stereo not drawn)	Shiga inhibitor 65.6 (no result: Lassa entry inh, MARV entry inh)
O=C(Nc1ccc(F)cc1F)c1cncc(Br)c1	MARV entry inh inconclusive
COc1ccc(C2=NN(S(C)(=O)=O)C(c3cccs3)C2)cc1OC (stereo not drawn)	Shiga inhibitor 66, Cycloheximide cs 44
Cc1cccc(-c2cc3c(nn2)-c2ccccc2C3=O)c1	Lassa entry inh inconclusive, Shiga inhibitor 48, Cycloheximide cs 30, MARV entry inh inconclusive
Cc1ccc(NC(=O)CSc2ccccc2NC(=O)c2ccccc2Cl)cc1Cl	Cycloheximide cs 17.9, MARV entry inh inconclusive
Cc1noc(C)c1C(=O)Nc1sc(C)c(-c2ccccc2)c1C#N	none
O=C(NC1(C(F)(F)F)C(=O)Nc2c1c(=O)[nH]c(=O)n2CCc1ccccc1)c1ccc(Cl)cc1 (stereo not drawn)	none (no result: Shiga inhibitor, Cycloheximide cs, MARV entry inh)
Cc1nn(-c2ccccc2)c(C)c1/C=N/NC(=O)CSc1nnc(SCc2ccccc2Cl)s1	Lassa entry inh 2.1µM, Cycloheximide cs 35, MARV entry inh inconclusive
Cc1cnc(NC(=O)COc2ccccc2)s1	Lassa entry inh inconclusive, Shiga inhibitor 110, Cycloheximide cs 59, MARV entry inh inconclusive
Cc1nnc(SCc2cc(=O)[nH]c(/N=C(\N)Nc3ccccc3Sc3ccccc3)n2)s1	MARV entry inh inconclusive
CCc1ccc(NC(=O)C2CCCN(S(=O)(=O)c3cccs3)C2)cc1 (stereo not drawn)	Cycloheximide cs 21.4
COc1ccc(C(=O)OCC(=O)Nc2ccc(OC)c(S(=O)(=O)N3CCCCC3)c2)cc1[N+](=O)[O-]	Lassa entry inh inconclusive (no result: Shiga inhibitor, Cycloheximide cs)
COc1cccc(C2=NOC(C(=O)Nc3ccc(OC)c(OC)c3)C2)c1 (stereo not drawn)	Cycloheximide cs 17.5
O=C(N/N=C/C=C\c1ccccc1[N+](=O)[O-])c1ccccn1	Shiga inhibitor 75.3, Cycloheximide cs 61.3
COCCN(C(=O)C1CC1)c1nnc(-c2cccc(C)c2)s1	Cycloheximide cs 15
CCOC(=O)CN(C)Cc1cn(C)nc1-c1ccc(Oc2ccccc2)cc1	none
O=C(NC(=S)NNC(=O)c1ccco1)c1ccccc1	none (no result: Lassa entry inh, MARV entry inh)
C(=N\N1CCN(c2ccccn2)CC1)/c1ccco1	Shiga inhibitor 44, Cycloheximide cs 22, MARV entry inh inconclusive
O=C1NC(c2cccs2)Nc2ccccc21 (stereo not drawn)	Shiga inhibitor 38, Cycloheximide cs 21, MARV entry inh inconclusive
COc1cc2ccccc2cc1C(=O)Nc1nccs1	Shiga inhibitor 49, Cycloheximide cs 27 (no result: Lassa entry inh, MARV entry inh)
CC(C)(C)c1ccc(NC(=S)NCCc2ccccn2)cc1	Cycloheximide cs 17
COc1ccc(/C=C2\CCc3ccccc3C2=O)cc1Cn1cccn1	Lassa entry inh inconclusive, Shiga inhibitor 69, Cycloheximide cs 41, MARV entry inh 18µM
O=C(NCCc1ccc(Cl)cc1)c1ccc(CSCc2ccccc2Cl)o1	none (no result: Shiga inhibitor, Cycloheximide cs, MARV entry inh)
CC(C)n1cc(C(=O)N2CCCC(N3CCN(c4cccc(Cl)c4)CC3)C2)cn1 (stereo not drawn)	none
CN(C)c1ccc(/C=C2\SC(=O)N(CCc3nnc(N)s3)C2=O)cc1	Lassa entry inh inconclusive, MARV entry inh 1.12µM
CC(=O)c1ccc(S(=O)(=O)Nc2ccc(C(=O)N3CCC3)cc2)cc1	none (no result: Shiga inhibitor, Cycloheximide cs)
O=C(Cn1c(=O)oc2cc(S(=O)(=O)N3CCCC3)ccc21)Nc1ccc(F)cc1F	none (no result: Shiga inhibitor, Cycloheximide cs)
CCOc1ccc2nc(N3CCC(C(=O)Nc4nnc(CC)s4)CC3)sc2c1	Shiga inhibitor 166.6, Cycloheximide cs 81.4 (no result: Lassa entry inh, MARV entry inh)
COc1cccc(C(=O)Nc2ccc(NC(=O)c3ccc(C(C)(C)C)cc3)cc2)c1	none (no result: Shiga inhibitor, Cycloheximide cs, MARV entry inh)
Cc1cc(NC(=O)C(C)C)ncc1NC(=O)c1ccco1	none (no result: Lassa entry inh, MARV entry inh)
CCOc1ccc(NC(=O)Nc2ccc3nccnc3c2)cc1	MARV entry inh inconclusive
CN(C(=O)c1ccc2nc(N)sc2c1)c1ccccc1	MARV entry inh inconclusive
O=C(CSC1c2ccccc2-c2ccccc21)N/N=C/c1ccccc1O	Lassa entry inh 11.6µM, MARV entry inh 8.2µM
CCOC(C(=O)OCCCN(CC)CC)(c1ccccc1)c1ccccc1	Lassa entry inh inconclusive, MARV entry inh inconclusive
Cc1cc(SCc2cccc(Cl)c2)nc(=O)[nH]1	none (no result: Lassa entry inh, MARV entry inh)
Cc1nnc(SCC(=O)NCc2cccs2)n1-c1ccccc1	none
CCc1cc2c3c([nH]c2cc1S(=O)(=O)NCCCOC)CC(C)(C)CC3=O	none (no result: Lassa entry inh, MARV entry inh)
C=CCn1c(O)c(/C(CC)=N/NC(=S)Nc2ccccc2)c(=O)[nH]c1=O	Shiga inhibitor 63, Cycloheximide cs 35
CNC(=O)N(O)C1N(c2ccccc2)C(=S)SC1(C)C (stereo not drawn)	MARV entry inh inconclusive
Cc1cccc(N=C2NC(=O)/C(=C/c3cccs3)S2)c1	Lassa entry inh inconclusive, Shiga inhibitor active, Cycloheximide cs 34, MARV entry inh inconclusive
Cc1ccccc1CN1C(=O)c2ccccc2Sc2ccc(C(=O)OCc3ccco3)cc21	none (no result: Shiga inhibitor, Cycloheximide cs, MARV entry inh)
[O-]/[N+](=C/c1cccnc1)c1ccc(Br)cc1	Lassa entry inh inconclusive, Shiga inhibitor 94, Cycloheximide cs 37
O=C(N/N=C/C(Br)=C/c1ccccc1)c1cnccn1	Lassa entry inh inconclusive, Shiga inhibitor 99.1, Cycloheximide cs 50.2, MARV entry inh inconclusive
Cc1ccc(S(=O)(=O)c2cn(CC(=O)Nc3cccc(C)c3)c3cc4c(cc3c2=O)OCO4)cc1	MARV entry inh inconclusive (no result: Shiga inhibitor, Cycloheximide cs)
COc1cc(C(=O)OCC(=O)N2CC(C)OC(C)C2)cc(OC)c1OC (stereo not drawn)	none
CC1CC(N(C(=O)c2ccco2)c2ccccc2)c2ccccc2N1C(=O)c1ccco1 (stereo not drawn)	MARV entry inh inconclusive
COc1ccc(Nc2cc(C)c3c(O)cccc3n2)cc1	Cycloheximide cs 32.1 (no result: Lassa entry inh, MARV entry inh)
C=CC[C@@H]1C=C[C@@H](Oc2ccc(OC)cc2)[C@@H](CO)O1	none (no result: Lassa entry inh, Shiga inhibitor, Cycloheximide cs)
Cc1ccc(/C=C2\SC(=S)N(CCC(=O)NNS(=O)(=O)c3ccc(C)cc3)C2=O)cc1	Cycloheximide cs 24.5, MARV entry inh inconclusive
COc1ccc(-n2ncc3c2CC(C)(C)CC3NC(=O)C2CCN(C(C)=O)CC2)cc1 (stereo not drawn)	Shiga inhibitor 22.9, Cycloheximide cs 19.3 (no result: Lassa entry inh, MARV entry inh)
Cc1ccc(NC2=CC(=O)CC(C)(C)C2)cc1Cl	none
Cc1cc(NC(=O)Cc2ccc(Br)cc2)no1	none
Oc1ccc2ccccc2c1C=NNc1ccccn1	Lassa entry inh inconclusive, MARV entry inh 5.6µM (no result: Shiga inhibitor, Cycloheximide cs)
COCCn1c(C)cc(C(=O)COC(=O)c2ccc(S(=O)(=O)N(C)C)cc2)c1C	none (no result: Shiga inhibitor, Cycloheximide cs)
C/C(=N\N1CCN(c2ccccc2)CC1)c1ccncc1	Lassa entry inh inconclusive, Shiga inhibitor 46, Cycloheximide cs 22
COc1ccc(C2/C=C\CN(C(=O)c3ccc(C)cc3)CC(=O)N2Cc2ccc(F)cc2)cc1 (stereo not drawn)	Shiga inhibitor 163!, Cycloheximide cs 82! (no result: Lassa entry inh, MARV entry inh)
Cc1ccc2nc(SCC(=O)Nc3ccc(C#N)cc3)[nH]c2c1	none (no result: Shiga inhibitor, Cycloheximide cs, MARV entry inh)
